ERAP1 HTS inh: human ERAP1 aminopeptidase inhibitors, primary screen, biochemical, single point, plate reader; actives 0.15% (n = 340,000); Endoplasmic reticulum aminopeptidase 1 (Homo sapiens), Q9NZ08; AID 652197, 2013; recombinant ERAP1, Leu-AMC fluorescence, 60 min; inhibition, % at 10.7 µM;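 active means mean replicate inhibition of at least 30%, or all replicates individually reaching that 30% level; inactive means mean below 30% and not every replicate reaching it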;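 further: 0% = neutral control wells and 100% = L-leucinethiol positive control wells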
Target sequence (Q9NZ08 whole entry, looked up): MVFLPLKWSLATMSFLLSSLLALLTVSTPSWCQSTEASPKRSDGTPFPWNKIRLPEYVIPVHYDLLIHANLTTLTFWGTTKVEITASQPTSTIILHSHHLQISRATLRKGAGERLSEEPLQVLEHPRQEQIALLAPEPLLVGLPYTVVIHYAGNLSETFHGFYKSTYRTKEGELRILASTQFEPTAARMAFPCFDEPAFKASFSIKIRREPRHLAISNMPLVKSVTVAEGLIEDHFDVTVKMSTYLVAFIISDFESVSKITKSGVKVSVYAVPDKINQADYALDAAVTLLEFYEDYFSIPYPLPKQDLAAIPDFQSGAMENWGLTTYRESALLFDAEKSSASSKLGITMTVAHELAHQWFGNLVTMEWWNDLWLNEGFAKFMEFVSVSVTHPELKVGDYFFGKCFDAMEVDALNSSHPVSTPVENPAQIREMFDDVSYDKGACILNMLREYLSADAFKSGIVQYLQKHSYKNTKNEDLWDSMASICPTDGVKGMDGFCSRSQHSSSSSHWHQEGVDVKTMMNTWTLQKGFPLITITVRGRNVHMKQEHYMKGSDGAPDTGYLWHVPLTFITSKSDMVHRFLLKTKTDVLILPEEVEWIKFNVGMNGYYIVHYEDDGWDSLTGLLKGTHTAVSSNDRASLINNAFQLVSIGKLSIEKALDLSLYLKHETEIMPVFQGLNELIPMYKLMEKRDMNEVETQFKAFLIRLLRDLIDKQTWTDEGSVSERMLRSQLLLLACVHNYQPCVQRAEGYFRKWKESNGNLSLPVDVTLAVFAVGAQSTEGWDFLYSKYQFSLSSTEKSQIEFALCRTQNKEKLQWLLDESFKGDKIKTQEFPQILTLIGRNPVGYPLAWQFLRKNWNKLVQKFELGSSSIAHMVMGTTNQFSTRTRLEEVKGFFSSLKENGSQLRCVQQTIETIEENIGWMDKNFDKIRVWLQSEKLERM
FGF22 binding: binders of human FGF22 protein, primary screen, FGF22 synaptogenesis inhibitor project, biophysical, thermal shift, single point; activity (Tm shift, normalised), % at 9.99 µM; actives 1.5% (n = 340,000); recombinant FGF22 thermal shift, SYPRO orange fluorescence; percent of sucrose octasulfate shift, DMSO zero; Fibroblast growth factor 22 (Homo sapiens), Q9HCT0;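 active means mean Tm shift, scaled 0 neutral to 100 positive control, at about 1.3% or above, every replicate too, limit read from the data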
INS-1E GSIS act: GLuc luminescence reporter in INS-1E cells, primary screen for activators of glucose-dependent secretion of insulin. INS-1E GLuc reporter insulin secretion, 2-3 h. activation, % at 16.6 µM. actives 0.61% (n = 370,000);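 active means lowest replicate activation of at least 40%, so every replicate reaches that level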;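 further: 0% = median of neutral control wells and 100% = median of IBMX positive control wells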
SIRT5 inh: SIRT5 desuccinylase inhibitors, primary screen, biochemical, fluorescence imaging, single point, set 5; NAD-dependent protein deacylase sirtuin-5, mitochondrial (Homo sapiens), Q9NXA8; Purified SirT5, succinyl-peptide AMC, trypsin-coupled fluorescence; inhibition, % at 15 µM; actives 1.1% (n = 330,000); in the data active means inhibition above about 15%
CASP6 VEID inh: human caspase-6 inhibitors, primary screen, biochemical, VEID-R110 fluorescence, single point, set 2. P55212. purified caspase-6, Z-VEID-R110 cleavage fluorescence. inhibition, % at 12.5 µM. actives 0.53% (n = 350,000);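 active means mean inhibition across replicates at least about 35%, with every replicate also reaching that limit, limit read from the data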;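 further: 0% = median of neutral control wells and 100% = no fluorescence left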
* hit, by the source's call; ! = a repeat was not active. Compounds with a hit are over-represented: about 3.3% of the library has one in this group of screens.

CCOC(=O)CSc1nc2cc(OCC)ccc2cc1C#N was read as ERAP1 HTS inh -2, INS-1E GSIS act 6, SIRT5 inh 21* and CASP6 VEID inh -2.
CC(C(=O)N1CCCC1)N(c1ccccc1)S(C)(=O)=O (stereo unspecified) was read as ERAP1 HTS inh 2, FGF22 binding 0, INS-1E GSIS act 2, SIRT5 inh 0 and CASP6 VEID inh -1.
C[C@H]1CN([C@@H](C)CO)C(=O)c2cc(C#CCN(C)C)cnc2O[C@@H]1CN(C)C(=O)c1cnccn1 was read as ERAP1 HTS inh -1, FGF22 binding 0, INS-1E GSIS act 1, SIRT5 inh -2 and CASP6 VEID inh 2.
O=C(C[C@H]1CC[C@@H]2[C@H](COC[C@H](O)CN2C(=O)c2ccccc2F)O1)N1CCOCC1 was read as ERAP1 HTS inh -3, FGF22 binding 0, INS-1E GSIS act -2, SIRT5 inh -5 and CASP6 VEID inh -2.
C/C=C(\C)C(=O)OC1CC(C)(C)C[C@H]2C3=CC[C@@H]4[C@@]5(C)CCC(O[C@@H]6O[C@@H](C(=O)O)[C@@H](O)C(O[C@@H]7OC[C@H](O)[C@@H](O)[C@@H]7O[C@@H]7OC(CO)C(O)[C@@H](O)[C@@H]7O)C6O[C@@H]6OC(CO)C(O)C(O)C6O)[C@@](C)(CO)[C@@H]5CC[C@]4(C)[C@]3(C)CC(O)[C@@]12CO (stereo partly specified) was read as ERAP1 HTS inh -15, FGF22 binding 0, SIRT5 inh 1 and CASP6 VEID inh 58*.
Screening CCC(Sc1nc(-c2ccccc2)c(-c2ccccc2)[nH]1)C(=O)O (stereo unspecified) returned ERAP1 HTS inh -1, FGF22 binding 0, INS-1E GSIS act 67*, SIRT5 inh 1 and CASP6 VEID inh -3.
CCCNC(=O)[C@@H]1[C@@H](CO)[C@@H]2Cn3c(ccc(/C=C/c4ccccc4)c3=O)[C@H]1N2C(C)=O was read as ERAP1 HTS inh 1, FGF22 binding 0, INS-1E GSIS act 22, SIRT5 inh -131 and CASP6 VEID inh 1.
Cc1ccc(CC(=O)NCc2cccnc2)cc1 was read as ERAP1 HTS inh -2, FGF22 binding 44*, INS-1E GSIS act -20, SIRT5 inh -5 and CASP6 VEID inh -1.
`C[C@H](CO)N1C[C@H](C)[C@@H](CN(C)C(=O)c2ccncc2)OCc2cnnn2CCCC1=O` gave ERAP1 HTS inh 2, FGF22 binding 0, INS-1E GSIS act 9, SIRT5 inh 1 and CASP6 VEID inh 39*!.
`CCOc1ccc2nc(N3C(=O)C(O)=C(C(=O)c4ccco4)C3c3ccco3)sc2c1` (stereo unspecified) gave ERAP1 HTS inh -1, FGF22 binding 0, INS-1E GSIS act -9, SIRT5 inh 3 and CASP6 VEID inh 36*.
COc1ccc(C#Cc2ccc([C@@H]3[C@@H](CO)N4C(=O)CN(C(=O)c5ccccc5)C[C@@H]34)cc2)cc1 was read as ERAP1 HTS inh -2, INS-1E GSIS act 16, SIRT5 inh 4 and CASP6 VEID inh 3.
For OC(COc1ccc2c(c1)OCO2)CN1CCCCC1 (stereo unspecified) the results were ERAP1 HTS inh -4, FGF22 binding 44*, INS-1E GSIS act 0, SIRT5 inh -8 and CASP6 VEID inh -3.
`C[C@@H]1CN([C@H](C)CO)C(=O)CCCn2nncc2CO[C@@H]1CN(C)CC1CC1` gave ERAP1 HTS inh 1, FGF22 binding 0, INS-1E GSIS act 5, SIRT5 inh -3 and CASP6 VEID inh 3.
For COc1ccc(NC(=O)Cn2cnc3c(cnn3-c3ccc(C)c(C)c3)c2=O)c(OC)c1 the results were INS-1E GSIS act 97*.
Screening COc1ccc(NC(=O)c2cc(C3CC3)nc3c2cnn3C(C)C)cc1OC returned ERAP1 HTS inh 3, FGF22 binding 0, INS-1E GSIS act 15, SIRT5 inh 16* and CASP6 VEID inh 3.
Screening Cc1ccc(-c2c[n+](Cc3ccc(Cl)cc3)c3n2CCC3)cc1 returned ERAP1 HTS inh 2, FGF22 binding 0, SIRT5 inh 40* and CASP6 VEID inh -1.
Screening C[C@H]1CN([C@@H](C)CO)S(=O)(=O)c2ccc(C#CC3CC3)cc2O[C@H]1CN(C)C(=O)c1ccccn1 returned ERAP1 HTS inh 1, FGF22 binding 0, INS-1E GSIS act -5, SIRT5 inh 30* and CASP6 VEID inh -1.
For CCCN1CCC(NC(=O)Nc2ccc([N+](=O)[O-])cc2)CC1 the results were ERAP1 HTS inh -2, FGF22 binding 0, INS-1E GSIS act -1, SIRT5 inh 17* and CASP6 VEID inh -5.
`C[C@H](CO)N1C[C@H](C)[C@@H](CN(C)CC2CCCCC2)Oc2c(NC(=O)Cc3cn(C)c4ccccc34)cccc2C1=O` gave INS-1E GSIS act 8.
For CO[C@H]1CN(C)C(=O)c2cc(NC(=O)CC(F)(F)F)ccc2OC[C@@H](C)N(C(=O)C2CCOCC2)C[C@@H]1C the results were ERAP1 HTS inh 2, FGF22 binding 0, INS-1E GSIS act 1, SIRT5 inh 3 and CASP6 VEID inh -2.
Screening Cc1noc(C)c1NC(=O)N(C)C[C@@H]1OCCCC[C@H](C)Oc2ccc(NS(=O)(=O)c3cccs3)cc2C(=O)N([C@@H](C)CO)C[C@@H]1C returned ERAP1 HTS inh -5, FGF22 binding 1, INS-1E GSIS act 18, SIRT5 inh -2 and CASP6 VEID inh -3.
For COCCNC(=S)N=Nc1c(O)[nH]c2c(C)cc(C)cc12 the results were ERAP1 HTS inh 1, FGF22 binding 44*, INS-1E GSIS act 0, SIRT5 inh 3 and CASP6 VEID inh -2.
O=[N+]([O-])c1cccc(C2CC(c3ccccc3)=NN2c2ccccc2)c1 (stereo unspecified) was read as ERAP1 HTS inh 0, FGF22 binding 0, INS-1E GSIS act -16, SIRT5 inh -3 and CASP6 VEID inh -2.
For COc1ccc(S(=O)(=O)N2CCCC(C(=O)NCCN3CCOCC3)C2)cc1C (stereo unspecified) the results were ERAP1 HTS inh 2, FGF22 binding 43*, INS-1E GSIS act 15 and CASP6 VEID inh -4.
